Compounds without any hit were thinned out: in the full panel of roughly 79,000, 15% have a hit. Cut-off read from the data, not from the text of the source: active = growth inhibition above about 70%; inactive = the rest.
Tests used:
[1] = NCI Yeast Anticancer Drug Screen. Data for the rad50 strain (AID 155);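 note: 0% = growth of vehicle-only cultures of the same strain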; conditions: S. cerevisiae rad50 strain growth inhibition; at 50.0 µM; active compounds read high
How it was run: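 Compounds were tested on a yeast strain with an engineered DNA damage repair alteration; the reported value is growth inhibition normalised to vehicle treatment.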

[2] = NCI Yeast Anticancer Drug Screen. Data for the mec2-1 strain (AID 157); conditions: S. cerevisiae mec2-1 strain, at 50.0 µM, active compounds read high
How it was run: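 mec2-1 yeast strain, carrying an alteration in DNA damage repair or cell cycle control, was exposed to compounds; growth inhibition was measured relative to vehicle-treated controls.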

[3] = NCI Yeast Anticancer Drug Screen. Data for the sgs1 mgt1 strain (AID 161);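 note: 0% = growth of cultures given vehicle only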; conditions: S. cerevisiae sgs1 mgt1 strain, at 50.0 µM, active compounds read high
How it was run: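 This yeast growth screen uses a strain with defined DNA-repair lesions; compound-treated growth is compared with vehicle-treated growth.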

[4] = NCI Yeast Anticancer Drug Screen. Data for the cln2 rad14 strain (AID 165);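 note: 0% = growth equal to vehicle treated cultures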; conditions: S. cerevisiae cln2 rad14 strain, at 50.0 µM, active compounds read high
How it was run: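 Yeast carrying cln2 and rad14 alterations (cell cycle control and DNA damage repair) were exposed to compounds. Growth inhibition was measured against vehicle-treated controls.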

[5] = NCI Yeast Anticancer Drug Screen. Data for the bub3 strain (AID 167); conditions: S. cerevisiae bub3 mutant strain, at 50.0 µM, active compounds read high
How it was run: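 Growth of a checkpoint-deficient yeast mutant is measured after compound exposure. Values represent inhibition relative to vehicle.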

[6] = NCI Yeast Anticancer Drug Screen. Data for the mlh1 rad18 strain (AID 175); conditions: S. cerevisiae mlh1 rad18 strain growth inhibition; at 50.0 µM; active compounds read high
How it was run: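 Growth inhibition of the yeast strain was measured after compound exposure and expressed relative to vehicle-treated controls. The strain carries defined defects in DNA damage repair.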

Measured: growth inhibition

NC(Cc1ccccc1)C(=O)O (stereo unspecified)
inactive: [1] -20.7% | [2] -12.4% | [3] -33.9% | [4] -73.7% | [5] -24.9% | [6] -20.6%

C/C(=N\Nc1ccc([N+](=O)[O-])cc1[N+](=O)[O-])C1(C)CC=CCC1C (stereo unspecified)
inactive: [1] -3.9% | [2] -3.35% | [3] 0.4% | [4] 6.05% | [5] -1.7% | [6] -1.45%

CC12NC(=O)NC1(C)NC(=O)N2 (stereo unspecified)
inactive: [1] -8.85% | [2] -6.3% | [3] -35.9% | [4] -38.9% | [5] -29.6% | [6] 11.6%

CCc1n[nH]c(=O)n1/N=C/c1ccc(C)cc1
inactive: [1] -0.2% | [2] -3.3% | [3] -4.85% | [4] -0.3% | [5] 3.8% | [6] -2.25%

C#CCOC(=O)c1ccc(C(=O)OCC#C)cc1
inactive: [1] 11.9% | [2] -17.3% | [3] -9.3% | [4] 8.35% | [5] 3.15% | [6] -20.7%

CN1NC(=O)CC1c1ccccc1 (stereo unspecified)
inactive: [1] 18.9% | [2] -3.65% | [3] -10.8% | [4] 11.1% | [5] 0.25% | [6] 5.45%

CN(C)COC(=S)SCC(=O)O
inactive: [1] 8.4% | [2] -0.85% | [3] 2.6% | [4] -26.6% | [5] -3.05% | [6] -1.9%

O=C(c1ccccc1)c1c(-c2ccccc2)sc2nc3ccccc3nc12
inactive: [1] 3% | [2] 18.3% | [3] 3.2% | [4] 29.1% | [5] 2.65% | [6] 11.2%

COc1ccc2c(c1)C/C(=C\c1ccc(O)c(OC)c1)C2=O
inactive: [1] -46.5% | [2] -14% | [3] -33.5% | [4] -9.9% | [5] 7.8% | [6] -10.1%

CCCCCC(O)C(C)C (stereo unspecified)
inactive: [1] 1.5% | [2] -2.55% | [3] -8.65% | [4] -36.8% | [5] 15.7% | [6] 6.8%

CN1CCN(Cc2cc(C(C)(C)C)cc(-c3ccccc3)c2O)CC1
inactive: [1] 39.4% | [2] -25.1% | [3] 6.9% | [4] 6.45% | [5] 8% | [6] 25.6%

CCOC(=O)c1c(/N=C/c2ccc(N(C)C)cc2)sc2c1CCCC2
inactive: [1] 14.2% | [2] 13.8% | [3] 17.3% | [4] 23.6% | [5] 17.8% | [6] 5.85%

CC(=O)CC(=O)Nc1ccc(-c2ccccc2)cc1
inactive: [1] 19.7% | [2] 3.95% | [3] 18.1% | [4] -16.2% | [5] -6.9% | [6] -0.35%

COc1nn(C)c(=O)c2cccnc12
inactive: [1] -2.05% | [2] 7.6% | [3] -3.1% | [4] -6.25% | [5] 12.6% | [6] 1.2%

Nc1cc(Nc2ccc(Cl)[nH]c2=S)nc(N)n1
inactive: [1] 31.1% | [2] 13.8% | [3] 11.5% | [4] 20.6% | [5] 18.4% | [6] 15.2%

CC(C)(c1ccc([N+](=O)[O-])cc1)c1ccc(N)c([N+](=O)[O-])c1
inactive: [1] 0.65% | [2] -9.65% | [3] -10.6% | [4] 0.1% | [5] -9.1% | [6] -13.1%

CC1(C)COCN1COCCOCN1COCC1(C)C
inactive: [1] 10.2% | [2] -18% | [3] -1.55% | [4] 7.05% | [5] -25.9% | [6] -56.6%

COc1ccc(C(=O)C(C(=O)C(=O)NCCCNC(=O)C(=O)C(C(=O)c2ccc(OC)cc2)c2ccc(OC)cc2)c2ccc(OC)cc2)cc1 (stereo unspecified)
inactive: [1] -11.9% | [2] -25.6% | [3] -7.1% | [4] 13.8% | [5] -9.25% | [6] -10.7%

CC(=O)Nc1ccc(/C=N/NC(N)=O)cc1
inactive: [1] 16.4% | [2] 11.6% | [3] 19.8% | [4] 8.55% | [5] -0.7% | [6] 9.35%

OC1(c2ccccc2)C=C(c2ccccc2)C=C(c2ccccc2)O1 (stereo unspecified)
inactive: [1] -5.95% | [2] 10.7% | [3] -1.05% | [4] 0.9% | [5] 8.05% | [6] -2.55%

Cn1c([N+](=O)[O-])cnc1CN1CCN(CCO)CC1
inactive: [1] -2.9% | [2] -6.95% | [3] -39.1% | [4] 26.7% | [5] -20.3% | [6] 3%

CCCCN=C(N)N=C(N)N
inactive: [1] 6.7% | [2] 2.75% | [3] 0.75% | [4] -7.45% | [5] -5.15% | [6] 4.05%

Cc1nnnn1-c1ccc2ccccc2c1
inactive: [1] -24.8% | [2] -24% | [3] -6.8% | [4] -20.6% | [5] -0.05% | [6] 4.45%

Cc1ccc(C2CC(c3ccc([N+](=O)[O-])cc3)=Nc3ccccc3S2)cc1 (stereo unspecified)
inactive: [1] 6.4% | [2] -1.75% | [3] 15.1% | [4] 14.7% | [5] 20.5% | [6] 8.6%

CN1CCN(CN2C(=O)C3C4C=CC(C3C2=O)C2C(=O)N(CN3CCN(C)CC3)C(=O)C42)CC1 (stereo unspecified)
inactive: [1] 18.1% | [2] 5.95% | [3] 13.5% | [4] -0.85% | [5] 14.6% | [6] 16.9%

CC(C)NC(=O)c1ccccc1-[s+]1c2ccccc2c(=O)n1C(C)C (stereo unspecified)
inactive: [1] 22% | [2] 1.15% | [3] -11.7% | [4] 3.9% | [5] -2.95% | [6] 9.3%

CCOC(=O)C(=Cn1ccc(=O)[nH]c1=S)C(=O)OCC
inactive: [1] -4.6% | [2] -31.1% | [3] -23.9% | [4] 9.35% | [5] -11.6% | [6] -10.3%

O=C(c1ccc(Br)cc1)C(C(c1ccccc1)N1CCOCC1)N1CCOCC1 (stereo unspecified)
inactive: [1] 3.1% | [2] -1.1% | [3] -9.6% | [4] -19.5% | [5] -20.6% | [6] 31.9%

CCC(CO)NC(=O)c1cccnc1 (stereo unspecified)
inactive: [1] -13.5% | [2] -8.3% | [3] -2.85% | [4] -19% | [5] -7.6% | [6] 2.25%

C1CCc2nc3c(nc2C1)CCCC3
inactive: [1] 9.75% | [2] 1.6% | [3] 1.7% | [4] -9.65% | [5] -0.5% | [6] 7%

O=CC1N=C1c1ccccc1 (stereo unspecified)
inactive: [1] 9.4% | [2] -0.05% | [3] 0.65% | [4] 18.3% | [5] 25.9% | [6] 16.1%

COc1ccc2c(c1)CCC1=C2CCC(C(=O)O)C1(C)C(=O)O (stereo unspecified)
inactive: [1] 1.9% | [2] -3% | [3] 9.25% | [4] 4.15% | [5] -4.25% | [6] -25.4%

Cc1ccccc1OCC(C)OC(N)=O (stereo unspecified)
inactive: [1] 6.1% | [2] -11.4% | [3] 2.1% | [4] -16.4% | [5] 7% | [6] 6.15%

CCOC(=O)Oc1ccc(C(CNC(C)C)OC(=O)OCC)cc1OC(=O)OCC (stereo unspecified)
inactive: [1] 38.5% | [2] 2.8% | [3] 25.6% | [4] 9.65% | [5] 4.45% | [6] 32.9%

COc1cc2c(cc1OC)C(Cc1ccccc1CCCl)=NCC2
inactive: [1] 15.1% | [2] 8.65% | [3] -31.8% | [4] -1.8% | [5] -24.7% | [6] 2.45%

CCC1C[N+]2(C)CCc3cc(OC)c(OC)cc3C2CC1=O (stereo unspecified)
inactive: [1] -10.2% | [2] 1.25% | [3] 12.8% | [4] 19.9% | [5] 1.35% | [6] 7%

COc1ccccc1NC(=O)N(C)Cc1ccc(Cl)cc1
inactive: [1] 11.3% | [2] 18.6% | [3] 18.9% | [4] 3.75% | [5] 47.1% | [6] 33.1%

O=S(=O)(c1ccc(N=Cc2cccs2)cc1)c1ccc(N=Cc2cccs2)cc1
inactive: [1] -13.2% | [2] -22.1% | [3] -10.1% | [4] 10.7% | [5] 5.35% | [6] -13.8%

CCNC(=O)C1CCN(Cc2c[nH]c3ccccc23)CC1
inactive: [1] -19.4% | [2] 0.1% | [3] 33.2% | [4] -12.9% | [5] 0.6% | [6] -18.1%

N=C(CC(=O)Nc1ccccn1)c1ccccc1
inactive: [1] 1.25% | [2] -28.7% | [3] -23.3% | [4] -32% | [5] -20.9% | [6] -16.6%

C=C1CCCCCCCCCCC12SCCCS2
inactive: [1] -42.1% | [2] 7.6% | [3] -25.7% | [4] -11.9% | [5] 20% | [6] -26.6%

Source: PubChem BioAssay (NCI)
